Measurements: PubChem BioAssay (EPA / NIEHS)
“And” between values parts separate entries of the source, which are not always exact repeats. Equal entries are not always repeated. Records with an inconclusive call do not appear. Some structures have more than one record in an assay (separate samples or runs), and their calls can disagree. The source made the active and inactive calls. Rule for the calls, unless noted: active = hit-call score of the fitted dose curve at least 0.9, where 1 is the maximum; inactive = score below 0.9.

Tests used:
[1] = read-out: Thrombomodulin, THBD (gene 7056); assay: BSK_LPS_Thrombomodulin: BioMAP Diversity Plus: LPS Assay for Thrombomodulin Biomarker Activity (AID 2284296); conditions: primary human HUVEC with PBMC
In short: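 Thrombomodulin on the surface of LPS-activated endothelial/PBMC co-cultures was quantified by ELISA at 24 hours post-dosing, with DMSO as baseline. Parallel SRB total-protein staining flagged overt cytotoxicity.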

CD69, CD69 (gene 969) = assay: BSK_LPS_CD69: BioMAP Diversity Plus: LPS Assay for CD69 Biomarker Activity (AID 2284303); conditions: primary human HUVEC with PBMC
In short: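 CD69 surface levels were read by ELISA after 24 h chemical treatment of an LPS-stimulated HUVEC plus PBMC co-culture; positive-direction fit against DMSO vehicle.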

[2] = IUF_NPC2c_oligodendrocyte_migration_120hr: Leibniz Research Institute for Environmental Medicine (IUF) 120-hour Neural Progenitor Cell Migration Assay for Oligodendrocyte Migration (NPC2c) (AID 2284297)
In short: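 Read-out is the mean distance of O4-positive oligodendrocytes from the sphere core edge at 120 h, normalized to radial glia migration and fitted in the gain direction against DMSO. Spheres of primary human neural progenitors differentiated on laminin under continuous compound exposure.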

[3] = IUF_NPC2a_radial_glia_migration_120hr: Leibniz Research Institute for Environmental Medicine (IUF) 120-hour Neural Progenitor Cell Migration Assay for Radial Glia Migration (NPC2a) (AID 2284298)
In short: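 Readout: distance in um from sphere core edge to migration-area edge, derived from Hoechst nuclei density with a threshold-defined polynomial boundary. Spheres: hNPC, GW 16-19, 0.3 mm, on PDL/laminin; exposure 5 days; DMSO is baseline.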

[4] = IUF_NPC2a_radial_glia_migration_72hr: Leibniz Research Institute for Environmental Medicine (IUF) 72-hour Neural Progenitor Cell Migration Assay for Radial Glia Migration (NPC2a) (AID 2284299)
In short: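 Radial glia migration (µm, sphere core edge to migration front, four directions averaged) from brightfield images at 72 h; hNPC spheres differentiating on PDL/laminin in N2 medium, compound exposure at 7 concentrations from plating.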

[5] = IUF_NPC2b_neuronal_migration_120hr: Leibniz Research Institute for Environmental Medicine (IUF) 120-hour Neural Progenitor Cell Migration Assay for Neuron Migration (NPC2b) (AID 2284300)
In short: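 Read-out is mean distance from sphere edge to each TUBB3-positive neuron at 120 h, expressed relative to radial glia migration distance and to DMSO baseline. Single 0.3 mm human NPC spheres differentiated on laminin under continuous compound exposure.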

[6] = IUF_NPC3_neuronal_differentiation_120hr: Leibniz Research Institute for Environmental Medicine (IUF) 120-hour Neuronal Differentiation Assay (NPC3) (AID 2284301)
In short: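 Neuronal differentiation of primary human neural progenitors measured by high-content imaging: percent TUBB3+ of Hoechst+ nuclei within migrated area at 120 h, seven-point serial dilution plus solvent control, gain or loss relative to DMSO.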

[7] = IUF_NPC4_neurite_length_120hr: Leibniz Research Institute for Environmental Medicine (IUF) 120-hour Neuronal Morphology Assay for Neurite Length (NPC4) (AID 2284302)
Description: IUF_NPC2-5 is a cell-based, multiplexed assay that uses hNPC, a human primary neural progenitor cells, with measurements taken at 72 or 120 hours after chemical dosing in a 96-well plate. Human neural progenitor cells (hNPC) are generated from human fetal brain cortex at gestational week (GW) 16-19. In the neural progenitor cell migration and differentiation assay (NPC2-5), hNPCs grown as spheres are plated on an extracellular matrix and migrate and differentiate out of the sphere core. The processes radial glia migration, neuronal and oligodendrocyte migration as well as neuronal differentiation, neuronal morphology and oligodendrocyte differentiation are studied using automated phase contrast imaging and automated fluorescence imaging in combination with high content image analysis. In parallel, the cell viability is assessed using an alamar blue viability assay and the cytotoxicity using a lactate dehydrogenase dependent membrane integrity assay.IUF_NPC4_neurite_length_120hr is one of 12 assay components measured from the IUF_NPC2-5 assay. The neurite length at 120 hr is the mean length in um of all neurons (see IUF_NPC3_neuronal_differentiation_120hr) that are identified by the skeletonization algorithm in Omnisphero.Data from the IUF_NPC4_neurite_length_120hr component was analyzed at the endpoint IUF_NPC4_neurite_length_120hr in the positive analysis fitting direction relative to DMSO as the negative control and baseline of activity. Using a type of differentiation reporter, gain or loss-of-signal activity can be used to understand developmental effects.
Culture protocol: After the cell expansion period the cells are cultured for up to four weeks in which they are passaged every week as described in 3.6. Between one to three days after passaging spheres at a size of 0.3 mm are picked for the test method. For the assessment of neural progenitor cell migration and differentiation, the spheres are plated on poly-D-lysine/laminin coated 96-well flat bottom plates in differentiation medium (N2) to initiate migration and differentiation. Thereby one 0.3 mm big sphere is plated in the middle of a well. The differentiation medium consists of DMEM and Ham's F12 at a ratio of 3 to 1 supplemented with 1% N2 and 1% penicillin and streptomycin. Within 5 days NPCs radially migrate out of the sphere core and differentiate into radial glia cells (nestin positive), neurons (TUBB3 positive), oligodendrocytes (O4 positive) and astrocytes (GFAP positive). Cultivation during the test method is performed at 37C and 5% CO2 at a ph of 7.2-7.6.Exposure: 0.3 mm big hNPC are plated in the already prepared test conditions. Exposure starts at day 0 of differentiation and is continued over five days of differentiation until the experiment is terminated. Cells are fed with fresh medium at day 3 of differentiation. Therefore, half of the test condition solution (e.g. solvent control or compound dilution) is replaced by freshly prepared test condition solution.Test Method: Migration distance and cytotoxicity is determined after 72 hours based on brightfield images of each well. […] On the ICC images, migration after 120 hours, neuronal and oligodendrocyte number, neuronal morphology and neuron/oligodendrocyte specific migration is assessed. immunocytochemical staining (ICC) generates an image for each sphere. The plates are scanned using an automated high content imaging device and all nuclei and their positions are determined automatically based on their intensity and size. […]

[8] = IUF_NPC5_oligodendrocyte_differentiation_120hr: Leibniz Research Institute for Environmental Medicine (IUF) 120-hour Oligodendrocyte Differentiation Assay (NPC5) (AID 2284304; active = hit-call score of the fitted dose curve at least 0.9, where 1 is the maximum;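 note: share of O4-positive cells among Hoechst nuclei found by CNN image analysis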)
Description: IUF_NPC2-5 is a cell-based, multiplexed assay that uses hNPC, a human primary neural progenitor cells, with measurements taken at 72 or 120 hours after chemical dosing in a 96-well plate. Human neural progenitor cells (hNPC) are generated from human fetal brain cortex at gestational week (GW) 16-19. In the neural progenitor cell migration and differentiation assay (NPC2-5), hNPCs grown as spheres are plated on an extracellular matrix and migrate and differentiate out of the sphere core. The processes radial glia migration, neuronal and oligodendrocyte migration as well as neuronal differentiation, neuronal morphology and oligodendrocyte differentiation are studied using automated phase contrast imaging and automated fluorescence imaging in combination with high content image analysis. In parallel, the cell viability is assessed using an alamar blue viability assay and the cytotoxicity using a lactate dehydrogenase dependent membrane integrity assay.IUF_NPC5_oligodendrocyte_differentiation_120hr is one of 12 assay components measured from the IUF_NPC2-5 assay. Oligodendrocyte differentiation at 120 hr is determined as the number of all O4-positive cells in percent of the number of Hoechst-positive nuclei in the total neurosphere migration area (see IUF_NPC2a_ glia_migration_120hr) after 120 hr of migration/differentiation. Oligodendrocytes are automatically identified using a convolutional neural network (CNN) that was trained using manually annotated images of differentiated oligodendrocytes.Data from the IUF_NPC5_oligodendrocyte_differentiation_120hr component was analyzed at the endpoint IUF_NPC5_oligodendrocyte_differentiation_120hr in the positive analysis fitting direction relative to DMSO as the negative control and baseline of activity. Using a type of differentiation reporter, loss-of-signal activity can be used to understand developmental effects.
Culture protocol: After the cell expansion period the cells are cultured for up to four weeks in which they are passaged every week as described in 3.6. Between one to three days after passaging spheres at a size of 0.3 mm are picked for the test method. […] Therefore, half of the test condition solution (e.g. solvent control or compound dilution) is replaced by freshly prepared test condition solution.Test Method: Migration distance and cytotoxicity is determined after 72 hours based on brightfield images of each well. […] On the ICC images, migration after 120 hours, neuronal and oligodendrocyte number, neuronal morphology and neuron/oligodendrocyte specific migration is assessed. immunocytochemical staining (ICC) generates an image for each sphere. […]

[9] = IUF_NPC4_neurite_area_120hr: Leibniz Research Institute for Environmental Medicine (IUF) 120-hour Neuronal Morphology Assay for Neurite Area (NPC4) (AID 2284305; active = hit-call score of the fitted dose curve at least 0.9, where 1 is the maximum)
In short: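 Endpoint at 120 h: automated imaging of TUBB3/Hoechst-stained differentiating human neural progenitor spheres, neurite area per neuron from skeletonization. DMSO solvent control, not above 0.1%, set the baseline; medium was half-replaced on day 3.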

Measured: AC50

NS(=O)(=O)C(F)(F)C(F)(F)C(F)(F)C(F)(F)C(F)(F)C(F)(F)C(F)(F)C(F)(F)F
inactive: [1]
active: [1] 14.5 µM | CD69, CD69 (gene 969) 38.4 µM and 24.5 µM

O=S(=O)(O)C(F)(F)C(F)(F)C(F)(F)C(F)(F)F
inactive: [1] | [2] | [3] | [4] | [5] | [6] | [7] | CD69, CD69 (gene 969) | [8] | [9]

COc1ccc(O)c(C(C)(C)C)c1
inactive: [1] | CD69, CD69 (gene 969)

O=C(O)C(F)(F)C(F)(F)C(F)(F)C(F)(F)C(F)(F)C(F)(F)C(F)(F)C(F)(F)C(F)(F)F
active: [1] 51.4 µM and 54.9 µM | CD69, CD69 (gene 969) 49.1 µM and 45.4 µM

CO/C=C(/C(=O)OC)c1ccccc1COc1cccc(C(F)(F)F)n1
active: [2] 34.6 µM | [3] 33 µM | [4] 50 µM | [5] 50 µM | [6] 22.2 µM | [7] 19.7 µM | [8] 1.51 µM
inactive: [9]

CCOP(=S)(OCC)SCSC(C)(C)C
inactive: [2] | [3] | [4] | [5] | [6] | [7] | [9]

C=CC(N)=O
inactive: [2] | [3] | [4] | [5] | [6] | [7] | [8] | [9]

O=C(O)C(F)(F)C(F)(F)C(F)(F)C(F)(F)C(F)(F)F
inactive: [1] | CD69, CD69 (gene 969)

O=C(O)C(F)(F)C(F)(F)C(F)(F)C(F)(F)C(F)(F)C(F)(F)C(F)(F)C(F)(F)F
inactive: [1]
active: CD69, CD69 (gene 969) 41.8 µM and 30 µM

O=S(=O)(O)C(F)(F)C(F)(F)C(F)(F)C(F)(F)C(F)(F)C(F)(F)F
inactive: [1] | [2] | [3] | [4] | [5] | [6] | [7] | CD69, CD69 (gene 969) | [8] | [9]
